Experimental findings from ChEMBL document CHEMBL1157539, “Thousands of chemical starting points for antimalarial lead identification” (Nature, 2010) are described below.

Molecules are shown by their SMILES.

As a reminder, the Inhibition is the share of the control response that was lost under treatment. Low values mean little suppression, high ones strong suppression.

Format in all cases: functional
Experiment [1] deals with Plasmodium falciparum. Briefly: GSK_TCMDC: Inhibition of Plasmodium falciparum 3D7 in whole red blood cells, using parasite LDH activity as an index of growth. Test compounds present at 2uM.
The subject of experiment [2] is Plasmodium falciparum. Put plainly: GSK_TCMDC: Inhibition of Plasmodium falciparum Dd2 in whole red blood cells, using parasite LDH activity as an index of growth. Test compounds present at 2uM.
Experiment [3] has as its system HepG2. Put plainly: GSK_TCMDC: Percent inhibition of human HepG2 cell line. Test compounds present at 10uM.

For the compound `Nc1ncc(-c2ccsc2)cc1-c1nc2ccccc2[nH]1`, the Inhibition in experiment [1] is listed as 99%; in experiment [2] it was 8%; in experiment [3], 33%.
In the same order, the values of `O=C(Nc1cccnc1)c1ccc(-c2cc3ccncc3cc2OC2CCNCC2)s1` are 97%, 12% and 0%.
In the same order, the values of `CCc1ccccc1N1CCN(CCCCNC(=O)c2ccc(NC(=O)c3ccc(Cl)cc3)cc2)CC1` are 96%, 4% and 21%.
In the same order, the values of `COC(=O)c1ccc(NC(=O)Nc2ccc(Cn3ncc(N4CCCNCC4)c(Cl)c3=O)cc2)cc1.O=C(O)C(F)(F)F` are 83%, 43% and 0%.
As for `CC1CCCCN1Cc1cccc(-c2c[nH]c3nc(NC4CCCC4)ncc23)c1.O=C(O)C(F)(F)F` (stereo not given), the Inhibition was 93% in experiment [1], 14% in experiment [2] and 0% in experiment [3].
As for `CN(C)CCN(C)Cc1ccc(-c2cccc(NC(=O)c3cccc(C#N)c3)c2)cc1.O=C(O)C(F)(F)F`, the Inhibition is on record as 94% in experiment [1], 11% in experiment [2] and 23% in experiment [3].
In the same order, the values of `Cl.c1ccc(-c2nc3ccccc3[nH]2)c(Nc2ccnc3cc(-c4nccs4)ccc23)c1` are 100%, 98% and 0%.
In the same order, the values of `COc1cc(Cc2cnc(N)nc2N)cc(OCCCCc2nnn[nH]2)c1OC` are 97%, 0% and 7%.
The matching figures for `Cc1ccc(C)c(S(=O)(=O)Nc2ccc(Br)cc2C(=O)Nc2cccc(C(F)(F)F)c2)c1`: 81%, 98% and 56%.
In the case of `O=C(O)C(F)(F)F.c1cc(CNCCc2ccncc2)cc(-c2csc(-c3nc4ccccc4[nH]3)c2)c1`, the figures for the Inhibition in experiment [1], in experiment [2] and in experiment [3] were 100%, 99% and 16%, respectively.
In the same order, the values of `CN(C)CCOc1ccc(-c2cc(-c3ccc(Cl)c(O)c3)c(-c3ccncc3)o2)cc1.Cl` are 100%, 99% and 39%.
The matching figures for `Cc1cc(C)c2oc(-c3cccc(NC(=O)c4ccc([N+](=O)[O-])o4)c3C)nc2c1`: 90%, 67% and 0%.
The matching figures for `Cc1c(NCCCNCc2cc(Cl)cc(Cl)c2Cl)[nH]c2ccccc2c1=O.Cl`: 100%, 86% and 35%.
For the compound `COc1cc(O)c2c(=O)c(OC)c(-c3cccc(Cl)c3OCC(=O)O)oc2c1OC`, the results for the Inhibition in experiment [1], in experiment [2] and in experiment [3] were 100%, 0% and 0%, respectively.
Consider `COc1ccc(Nc2nccc(N3CCC(NC(=O)C(C)c4ccc(Cl)cc4)CC3)n2)cc1` (stereo not given), for which the Inhibition in experiment [1] worked out at 94%; in experiment [2], 52%; in experiment [3] it was 18%.
For `COc1ccccc1N1CCN(CCCCNC(=O)c2ccc(NC(=O)c3ccc(C(F)(F)F)cc3)cc2)CC1`, the Inhibition is 100% in experiment [1], 37% in experiment [2] and 25% in experiment [3].
In the case of `CCc1ccc(CN2CCCCC(NC(=O)c3cc(-c4ccccc4F)cs3)C2)cc1.O=C(O)C(F)(F)F` (stereo not given), the Inhibition in experiment [1] stood at 87%; in experiment [2], 12%; in experiment [3] it was 25%.
On to `CCc1cn2c3c(cc(C(=O)N[C@@H](Cc4ccccc4)[C@H](O)CNCc4ccccc4)cc13)N(C)S(=O)(=O)CC2.O=CO`, for which the figures for the Inhibition in experiment [1], in experiment [2] and in experiment [3] were 98%, 99% and 3%, respectively.
The matching figures for `Cc1nc(C)n(CC(=O)Nc2cccc(-c3cccc(-c4nc5cc(C(F)(F)F)ccc5[nH]4)c3)c2)n1`: 100%, 96% and 62%.
In the same order, the values of `O=C(CNc1ccc(Cl)c(S(=O)(=O)N2CCCC2)c1)Nc1ccc(Br)cc1F` are 99%, 97% and 18%.
The matching figures for `CC(C)C(C(=O)Nc1ccc2c(c1)OCO2)c1ccc(Cl)cc1` (stereo not given): 98%, 89% and 25%.
Regarding `COc1cc(Cl)c(C)cc1N(Cc1ccccc1-c1ccccc1)S(=O)(=O)c1ccc(C(F)(F)F)cc1`, the Inhibition in experiment [1] was determined as 90%; in experiment [2], 62%; in experiment [3], 23%.
The matching figures for `COc1cc(NC(=O)Nc2ccc([N+](=O)[O-])cc2OC)c(OC)cc1Cl`: 87%, 6% and 38%.
In the same order, the values of `N=C(N)NC(=O)Nc1cc(Br)c(Cl)c(Br)c1` are 100%, 83% and 0%.
In the same order, the values of `COc1ccc(S(=O)(=O)NC2CCN(CCNC(=O)Nc3cc(C)nc4ccccc34)C2)cc1` (stereo not given) are 88%, 41% and 0%.
Take `CCN(CC)Cc1cc(Nc2ccnc3cc(Cl)ccc23)ccc1O.Cl.Cl.Cl`: the Inhibition is listed as 100% in experiment [1], 99% in experiment [2] and 0% in experiment [3].
In the same order, the values of `CC(=O)N(C)c1ccc(C(=O)Nc2cccc(-c3cccc(-c4nc5cccc(C)c5[nH]4)c3)c2)cc1` are 89%, 30% and 11%.
Regarding `Cc1nc(C(=O)N2CCCC[C@H]2CNC(=O)c2ccc(-c3ccc(N4CCCC4=O)cc3C)cc2)c(-c2ccc(F)cc2)s1`, the Inhibition in experiment [1] amounted to 98%; in experiment [2], 94%; in experiment [3] it was 6%.
In the same order, the values of `O=C(CCN1C(=O)c2ccccc2C1=O)N1CCN(CC=Cc2ccccc2)CC1` are 87%, 3% and 10%.
The matching figures for `Cc1cc(C2NC(=O)c3ccccc3N2)c(C)n1-c1ccc2c(c1)OCO2` (stereo not given): 86%, 85% and 13%.
